# Bioassay records as filed in PubChem BioAssay.
# VACV mCherry inh – qHTS for Stage-Specific Inhibitors of Vaccinia Orthopoxvirus: mCherry Reporter Primary qHTS; 310,000 compounds, 0.63% hits; Vaccinia virus mCherry reporter infection, fluorescence; Potency, µM (series often up to 36.5 µM), for inactives: at the highest dose activity change, negative = inhibition, hits mostly inhibitors; AID 720579, 2013; calls by dose curve; tested in A549 cells; note: potency is the fitted concentration of half-maximal effect; nearly all actives have a fitted effect of over 35% in size
# LmPK inh – qHTS Assay for Inhibitors of Leishmania Mexicana Pyruvate Kinase (LmPK) | Q27686 | purified LmPK, Kinase-Glo ATP luminescence, 1 h | Potency, µM (highest dose often 57.5 µM), without a hit: at the top dose activity change, negative = inhibition, actives largely listed as inhibitors | 290,000 compounds, 0.37% hits | AID 1721, 2009; note: potency is the fitted concentration of half-maximal effect
# Target sequence (Q27686 whole entry, looked up): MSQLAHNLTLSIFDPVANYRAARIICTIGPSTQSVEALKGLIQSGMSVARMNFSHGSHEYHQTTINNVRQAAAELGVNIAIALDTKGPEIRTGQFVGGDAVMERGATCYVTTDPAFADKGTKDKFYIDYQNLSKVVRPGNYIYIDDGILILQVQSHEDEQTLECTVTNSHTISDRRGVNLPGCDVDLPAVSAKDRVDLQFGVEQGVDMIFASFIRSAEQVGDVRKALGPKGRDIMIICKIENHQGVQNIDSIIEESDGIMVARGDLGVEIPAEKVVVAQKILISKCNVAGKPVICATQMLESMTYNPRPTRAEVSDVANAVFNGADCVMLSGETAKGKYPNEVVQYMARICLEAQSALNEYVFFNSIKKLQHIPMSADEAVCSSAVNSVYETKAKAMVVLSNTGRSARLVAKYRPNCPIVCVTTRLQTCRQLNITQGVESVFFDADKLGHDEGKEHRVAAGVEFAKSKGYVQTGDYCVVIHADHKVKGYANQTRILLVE
#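 ATP generated from ADP (0.1 mM) and PEP (0.5 mM) by 0.1 nM LmPK over 1 h at room temperature (pH 7.2 imidazole buffer) was detected by coupled luciferase luminescence. Values were normalized to uninhibited and no-enzyme wells.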
# HCMV inh – qHTS Assay for inhibitors of the human cytomegalovirus (HCMV) | AID 1259415, 2018 | 410,000 compounds, 4.5% hits | HFF cells, HCMV-luciferase reporter, 72 h; active compounds read low | activity change, negative = inhibition, % at 57.5 µM; in the data active = activity change below about -60%; inconclusive = no clear call, values can overlap the other calls; inactive = above about -39%
#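 Human foreskin fibroblasts infected with luciferase-reporter HCMV at MOI 1 PFU/cell, compounds at two doses. Luciferase measured 72 h post infection; normalized to buffer-only basal and Salinomycin (10uM) controls.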
# VACV Venus inh – qHTS for Stage-Specific Inhibitors of Vaccinia Orthopoxvirus: Venus Reporter Primary qHTS | Vaccinia virus Venus reporter expression, fluorescence | Potency, µM (titrated, usually from 36.5 µM), for the others: top-dose activity change, negative = inhibition, most hits filed as inhibitors | 330,000 compounds, 0.46% hits | AID 720580, 2013; calls by dose curve; tested in A549 cells; note: potency is the fitted concentration of half-maximal effect; nearly all actives have a fitted effect of over 30% in size
# TbPYK inhibitor – qHTS of Trypanosoma Brucei Inhibitors | Potency, µM (titrated, usually from 76.8 µM), without a hit: at the highest dose activity, negative = inhibition, hits mostly inhibitors | 410,000 compounds, 0.12% hits | TbPYK enzyme, Kinase-Glo Plus ATP luminescence, 45 min; note: potency is the fitted concentration of half-maximal effect; nearly all actives have a fitted effect of over 50% in size
#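 Readout: single end-point luminescence (Kinase-Glo Plus, 10 min). Reaction conditions were TbPYK/substrate plus 130 uM ADP, 45 min at RT, pH 7.2 TEA buffer. No-enzyme wells served as controls, and data were normalized before concentration-response fitting.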
# * hit, by the source's call; i = inactive; ? = inconclusive; / = not tested or not shown; + = active, no number; [ ] = another dose, or the depositor's remark. This is a sample that favours compounds with a hit; in the whole collection about 5% have one here. Unless noted, calls come from the whole dose curve; as a rule, active = well fitted curve in the direction sought with a large enough effect; inconclusive = small, poorly fitted or top-dose-only effect, or another doubt; inactive = no such curve, though single readings can be large; an effect the other way counts as inactive or inconclusive. % is set by controls: 0 for no effect and ±100 for the full control effect.
SMILES,VACV mCherry inh,LmPK inh,HCMV inh,VACV Venus inh,TbPYK inhibitor
O=c1c2ccc(Cl)cc2nc(-c2cccc(C(F)(F)F)c2)n1O,?,-2%,-103*,?,2%
Cc1nc(Oc2ccccc2)c2oc3ccccc3c2n1,?,4%,?,?,-5%
Cc1cc(C(=O)N/N=C/c2cc(Br)ccc2OC(=O)c2ccccc2Cl)n[nH]1,6.3µM*,1%,?,?,1%
O=C(c1ccccc1)N1CCc2cc(CNS(=O)(=O)c3ccc(Cl)s3)ccc21,-30%,/,-70*,-22%,-4%
CCOP(=O)(OCC)C(Nc1ccccn1)c1ccccc1 (stereo not given),i,-4%,-28,-7%,2%
COc1cc(/C=C/C(=O)N2CCN(CC(O)COc3ccccc3)CC2)cc(OC)c1OC (stereo not given),/,3%,-82*,-10%,1%
COCC(C)NC(=O)c1ccccc1[N+](=O)[O-] (stereo not given),-10%,-3%,-8,-11%,-7%
O=c1cc(N=Nc2ccc(Cl)cc2)[nH]c(=O)[nH]1,-2%,-2%,-100*,-16%,5%
CO/N=C(\CS(=O)(=O)Cc1ccc(OC)cc1)c1ccc(Cl)cc1,i,3%,43,-8%,-15%
Cc1ccc(N2C(=O)CC(NNc3nc4ccccc4s3)C2=O)cc1C (stereo not given),-21%,0%,-79*,-5%,-4%
NCCOc1ccccc1-c1ccccc1,/,1%,24,-4%,-13%
CCc1ccc(C(=O)COC(=O)c2n[nH]c3ccccc23)cc1,-4%,?,-65*,-11%,-2%
CO[C@@H]1CN(C)C(=O)c2ccc(NC(C)=O)cc2OC[C@@H](C)N(C(=O)NC2CCCCC2)C[C@H]1C,-3%,/,-3,-1%,/
COc1ccc(NC2c3ccccc3C(=O)N2c2ccccn2)cc1 (stereo not given),/,8%,-80*,/,-3%
Cn1cc(C(=O)N/N=C/c2c(O)ccc3ccccc23)ccc1=O,?,1%,-99*,?,0%
Cn1c(SCC(=O)NCc2ccc3c(c2)OCO3)ncc(C(=O)Nc2ccc(F)cc2)c1=O,-6%,/,7,-1%,-1%
COc1cc(CN2CC(=O)N(c3cccc(Cl)c3C)C2=S)cc(OC)c1OC,/,0%,-63*,/,2%
Cc1ccc(Nc2nnc(-c3ccc(C)c(S(N)(=O)=O)c3)c3ccccc23)cc1,?,/,-18,-24%,0%
COCCN1CCC(CNCc2cn(-c3cc(C)ccc3C)nc2-c2ccccc2)C1 (stereo not given),/,11%,-60*,/,-1%
C=CCN=C1NN=C(c2cc(C)n(CCOC)c2C)CS1,-2%,?,-96*,-5%,1%
COc1cc2c(cc1OC)[C@@H](NC(=O)CCC1CCCCC1)[C@H](O)C2,-6%,/,0,-1%,3%
CCCCSc1nnc2c(n1)OC(c1ccc(C)s1)Nc1ccccc1-2 (stereo not given),-12%,/,?,-16%,0%
Cc1ccc(S(=O)(=O)N2CCN(c3nc(C)c4c(c3C#N)CC(C)(C)OC4)CC2)cc1,/,3%,-24,-15%,-2%
C/C(=N\NC(=O)c1cc2ccccc2cc1O)c1ccc(C)o1,-6%,-23%,-14,-15%,-15%
CCN(CC)CCNC(=O)c1ccc2c(c1NCCO)C(=O)c1ccccc1C2=O,/,-21%,-109*,/,-24%
SMILES,VACV mCherry inh,LmPK inh,HCMV inh,VACV Venus inh,TbPYK inhibitor
COC(=O)N/N=C(\C)c1cccc(C(F)(F)F)c1,i,-3%,36,-3%,0%
O=C(CNC(c1ccccc1)c1ccccc1)Nc1ccccc1F,-14%,-5%,-25,-11%,8%
C[C@H](NC(=O)[C@H]1N2C(=O)c3ccccc3C2SC1(C)C)C(=O)N1CCC[C@H]1CO (stereo not given in full),-6%,-3%,-13,-2%,-9%
CC(C)(C)c1ccc(-n2ncc3c2CCCC3NC(=O)CN2CCCC2=O)cc1 (stereo not given),-24%,6%,-67*,-25%,0%
CS(=O)c1ccccc1COC(=O)Nc1ccccc1 (stereo not given),-4%,5%,/,-10%,-8%
CCCc1nc(SCC(=O)N2CCCc3ccccc32)c2c(=O)n(C)c(=O)n(C)c2n1,-3%,2%,/,-28%,5%
O=C(/C=C/c1cccc(C(F)(F)F)c1)NNC(=O)c1ccncc1,?,/,-76*,-14%,1%
Cc1cccn2cc(-c3cccc(NS(=O)(=O)c4ccc(Cl)c(Cl)c4)c3)nc12,-3%,/,-91*,-3%,-5%
Cc1ccccc1NC(=O)Cn1c(=O)n(Cc2ccc3c(c2)OCO3)c(=O)c2ccccc21,-14%,/,-61*,-3%,3%
CCOc1ccc(C2CC(c3cccc(OC)c3)Nc3ncnn32)cc1 (stereo not given),/,-1%,26,/,-5%
COc1cccc2c1Oc1cc([N+](=O)[O-])cc(N(C)C(C)=O)c1C=C2,7.1µM*,-3%,218,-21%,1%
CC(=O)OC(C)(C)/C=C/C(=O)C(C)(O)C1[C@H](O)C[C@@]2(C)C3CC=C4C(CC[C@@H](O)C4(C)C)[C@]3(CO)C(=O)C[C@]12C (stereo not given in full),7.1µM*,-8%,-101*,35µM*,-3%
CN1/C(=C/C(=S)NC(=O)C2(C)CC2(Cl)Cl)C(C)(C)c2ccccc21 (stereo not given),-21%,-1%,-69*,-14%,-4%
O=C(Nc1cc(Cl)ccn1)C1CCN(S(=O)(=O)c2cccs2)CC1,?,-6%,-73*,?,-25%
CCc1ccc(-c2nc(CS(=O)CC(=O)O)c(C)o2)cc1 (stereo not given),-6%,-3%,0,-14%,-10%
COc1cc(NS(=O)(=O)c2ccc(N/C=C(\C#N)c3nc4cc(Cl)ccc4o3)cc2)nc(OC)n1,/,4%,-86*,?,6%
O=C1c2cccnc2C(=O)N1Cc1ccc(S(=O)(=O)N2CCN(c3ccc(Cl)cc3)CC2)cc1,/,1%,-6,/,1%
CC(C)(C)OC(=O)C(Cc1ccc(OC(C)(C)C)cc1)NC(=O)CNC(=O)OCc1ccccc1 (stereo not given),11µM*,-3%,26,?,-31%
COCCn1c(SCC(=O)c2c(-c3ccccc3)n(C)c3ccccc23)nnc1-c1ccncc1,i,4%,-36,20%,-1%
CCOC(=O)C1=C(C)NC(=O)NC1c1cn(-c2ccccc2)nc1-c1ccc(OCC)cc1 (stereo not given),-5%,/,-13,-1%,0%
O=C(Nc1ccc(Cl)cc1)Nc1ccc(Cl)c(C(F)(F)F)c1,/,/,-99*,/,-5%
COc1ccc(-n2nnc(-c3nc(-c4cccs4)no3)c2N)cc1OC,-4%[7.34 µM],/,0,-3%[7.34 µM],3%
COc1cc(OC)c(C(=O)/C=C/c2ccc(OCc3ccccc3)c(OC)c2)c(OC)c1,?,9%,?,?,2%
O=C1CCC(=O)N1CN(C(=O)c1ccco1)c1ccc(Cl)c(Cl)c1,-9%,-2%,-33,-11%,1%
COc1ccc(NC(=O)[C@H](C)NC(=O)[C@@H]2Cc3ccccc3CN2C(=O)OC(C)(C)C)cc1,/,4%,+,/,1%
COC(=O)c1ccccc1NC(=O)CNC(=O)c1ccc(OC)cc1,4%,0%,+,5%,-15%
O=c1cc(/C=C/c2cccs2)[nH]c2ccccc12,/,2%,-85*,/,4%
